# Source: publication PMC5540273 (PLoS ONE, 2017)
# Read-outs that look alike come from different tables or passages of the source.
# Key:
# SRMS = conditions: concentration: 1 μM, replicates: in singlicate; n = 1
# SRPK1 = conditions: concentration: 1 μM, replicates: in singlicate; n = 1
# SRPK2 = conditions: concentration: 1 μM, replicates: in singlicate; n = 1
# SRPK3 = conditions: concentration: 1 μM, replicates: in singlicate; n = 1
# STK16 = conditions: concentration: 1 μM, replicates: in singlicate; n = 1
# STK33 = conditions: concentration: 1 μM, replicates: in singlicate; n = 1
# STK35 = conditions: concentration: 1 μM, replicates: in singlicate; n = 1
# STK36 = conditions: concentration: 1 μM, replicates: in singlicate; n = 1
# STK39 = conditions: concentration: 1 μM, replicates: in singlicate; n = 1
# SYK = conditions: concentration: 1 μM, replicates: in singlicate; n = 1
# SgK110 = conditions: concentration: 1 μM, replicates: in singlicate; n = 1
# TAK1 = system: T1, TAK1; conditions: concentration: 1 μM, replicates: in singlicate; n = 1
# T1 construct: gene MAP3K7
# TAOK1 = conditions: concentration: 1 μM, replicates: in singlicate; n = 1
# TAOK2 = conditions: concentration: 1 μM, replicates: in singlicate; n = 1
# TAOK3 = conditions: concentration: 1 μM, replicates: in singlicate; n = 1
# TBK1 = conditions: concentration: 1 μM, replicates: in singlicate; n = 1
# TEC = conditions: concentration: 1 μM, replicates: in singlicate; n = 1
# TESK1 = conditions: concentration: 1 μM, replicates: in singlicate; n = 1
# TGFBR1 = conditions: n = 1
# TGFBR2 = conditions: concentration: 1 μM, replicates: in singlicate; n = 1
# [1] = concentration: 1 μM, replicates: in singlicate
# 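Also: KINOMEscan kinase panel screen.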
smiles,measurement,setting,value
CS(=O)(=O)CCNCc1nc(-c2ccc3ncnc(Nc4ccc(OCc5cccc(F)c5)c(Cl)c4)c3c2)cs1.Cl [GW583340],%Inh,SRMS,0%
same,%Inh,SRPK1,2%
same,%Inh,SRPK2,0%
same,%Inh,SRPK3,0%
same,%Inh,STK16,8%
same,%Inh,STK33,0%
same,%Inh,STK35,0%
same,%Inh,STK36,0%
same,%Inh,STK39,1%
same,%Inh,SYK,18%
same,%Inh,SgK110,0%
same,%Inh,TAK1,0%
same,%Inh,TAOK1,0%
same,%Inh,TAOK2,0%
same,%Inh,TAOK3,0%
same,%Inh,TBK1,14%
same,%Inh,TEC,0%
same,%Inh,TESK1,80%
same,%Inh,TGFBR1; [1],0%
same,%Inh,TGFBR2,0%
FC(F)(F)c1ccc(-c2cc(-c3c[nH]nc3-c3ccccn3)ccn2)cc1 [GW599550],%Inh,SRMS,0%
same,%Inh,SRPK1,24%
same,%Inh,SRPK2,13%
same,%Inh,SRPK3,2%
same,%Inh,STK16,10%
same,%Inh,STK33,0%
same,%Inh,STK35,0%
same,%Inh,STK36,0%
same,%Inh,STK39,0%
same,%Inh,SYK,44%
same,%Inh,SgK110,0%
same,%Inh,TAK1,28%
same,%Inh,TAOK1,0%
same,%Inh,TAOK2,0%
same,%Inh,TAOK3,0%
same,%Inh,TBK1,18%
same,%Inh,TEC,0%
same,%Inh,TESK1,17%
same,%Inh,TGFBR1; 1 µM,88%
same,%Inh,TGFBR2,77%
CNc1nccc(-c2c(-c3ccc(F)cc3)ncn2CCCN2CCOCC2)n1 [SB-222516],%Inh,SRMS,0%
same,%Inh,SRPK1,19%
same,%Inh,SRPK2,0%
same,%Inh,SRPK3,0%
same,%Inh,STK16,0%
same,%Inh,STK33,21%
same,%Inh,STK35,0%
same,%Inh,STK36,0%
same,%Inh,STK39,8%
same,%Inh,SYK,0%
same,%Inh,SgK110,7%
same,%Inh,TAK1,0%
same,%Inh,TAOK1,0%
same,%Inh,TAOK2,0%
same,%Inh,TAOK3,0%
same,%Inh,TBK1,5%
same,%Inh,TEC,33%
same,%Inh,TESK1,10%
same,%Inh,TGFBR1; [1],0%
same,%Inh,TGFBR2,16%
COc1cc2c(Nc3cccc(NC(=O)c4ccccc4)c3)ncnc2cc1OCCCN1CCOCC1 [GSK223810],%Inh,SRMS,0%
same,%Inh,SRPK1,34%
same,%Inh,SRPK2,0%
same,%Inh,SRPK3,23%
same,%Inh,STK16,0%
same,%Inh,STK33,4%
same,%Inh,STK35,5%
same,%Inh,STK36,9%
same,%Inh,STK39,0%
same,%Inh,SYK,9%
same,%Inh,SgK110,0%
same,%Inh,TAK1,0%
same,%Inh,TAOK1,0%
same,%Inh,TAOK2,0%
same,%Inh,TAOK3,0%
same,%Inh,TBK1,1%
same,%Inh,TEC,0%
same,%Inh,TESK1,0%
same,%Inh,TGFBR1; [1],0%
same,%Inh,TGFBR2,0%
CCn1c(-c2ccncc2)nc2cnccc21 [SB-735216],%Inh,SRMS,16%
same,%Inh,SRPK1,0%
same,%Inh,SRPK2,24%
same,%Inh,SRPK3,50%
same,%Inh,STK16,0%
same,%Inh,STK33,0%
same,%Inh,STK35,0%
same,%Inh,STK36,19%
same,%Inh,STK39,6%
same,%Inh,SYK,15%
same,%Inh,SgK110,0%
same,%Inh,TAK1,20%
same,%Inh,TAOK1,15%
same,%Inh,TAOK2,13%
same,%Inh,TAOK3,18%
same,%Inh,TBK1,17%
same,%Inh,TEC,7%
same,%Inh,TESK1,24%
same,%Inh,TGFBR1; [1],0%
same,%Inh,TGFBR2,0%
C[C@@H]1CCN(C(=O)CO)C[C@@H]1N(C)c1ncnc2[nH]ccc12,%Inh,SRMS,0%
same,%Inh,SRPK1,24%
same,%Inh,SRPK2,0%
same,%Inh,SRPK3,0%
same,%Inh,STK16,0%
same,%Inh,STK33,2%
same,%Inh,STK35,4%
same,%Inh,STK36,0%
same,%Inh,STK39,0%
same,%Inh,SYK,3%
same,%Inh,SgK110,0%
same,%Inh,TAK1,27%
same,%Inh,TAOK1,0%
same,%Inh,TAOK2,0%
same,%Inh,TAOK3,0%
same,%Inh,TBK1,1%
same,%Inh,TEC,3%
same,%Inh,TESK1,12%
same,%Inh,TGFBR1; [1],7%
same,%Inh,TGFBR2,4%
Cl.Cl.c1ccc(-c2cc3ccncc3cc2OC2CCNCC2)cc1 [GSK1122999],%Inh,SRMS,0%
same,%Inh,SRPK1,3%
same,%Inh,SRPK2,0%
same,%Inh,SRPK3,0%
same,%Inh,STK16,0%
same,%Inh,STK33,100%
same,%Inh,STK35,0%
same,%Inh,STK36,88%
same,%Inh,STK39,0%
same,%Inh,SYK,19%
same,%Inh,SgK110,0%
same,%Inh,TAK1,0%
same,%Inh,TAOK1,0%
same,%Inh,TAOK2,0%
same,%Inh,TAOK3,4%
same,%Inh,TBK1,21%
same,%Inh,TEC,12%
same,%Inh,TESK1,7%
same,%Inh,TGFBR1; [1],2%
same,%Inh,TGFBR2,0%
